The supplement of paper PMC8728848
This excerpt belongs to a sample that is enriched for the strongest signals.

Key:
Assay in all cases: glycan array binding signal (z-score within array); higher = stronger binding
Conditions in all cases: glycan notation: IUPAC condensed, linker removed
Fuc(a1-2)Gal(b1-3)GalNAc = biological target: Fuc(a1-2)Gal(b1-3)GalNAc
Procedure, shortened: (§1)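 The Consortium for Functional Glycomics database supplied 3228 glycan arrays, of which those lacking an available protein sequence were dropped. The binding signal, a within-array Z-score, was averaged across arrays of the same protein sequence and across linkers. Negative scores can be read as non-binding.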

[1] = biological target: Fuc(a1-2)Gal(b1-3)GlcNAc(b1-3)[Neu5Ac(a2-6)Gal(b1-4)GlcNAc(b1-6)]Gal(b1-4)Glc
Procedure, shortened: as §1

[2] = biological target: Fuc(a1-2)Gal(b1-3)GlcNAc6S
Procedure, shortened: as §1

[3] = biological target: Fuc(a1-2)Gal(b1-3)[Fuc(a1-4)]GlcNAc(b1-2)Man(a1-3)[Fuc(a1-2)Gal(b1-3)[Fuc(a1-4)]GlcNAc(b1-2)Man(a1-6)]Man(b1-4)GlcNAc(b1-4)[Fuc(a1-6)]GlcNAc(b1-4)[Fuc(a1-6)]GlcNAc
Procedure, shortened: as §1

[4] = biological target: Fuc(a1-2)Gal(b1-3)[Fuc(a1-4)]GlcNAc(b1-3)[Gal(b1-4)GlcNAc(b1-6)]Gal(b1-4)Glc
Procedure, shortened: as §1

[5] = biological target: Fuc(a1-2)[Gal(a1-3)]Gal(b1-3)GlcNAc(b1-2)Man(a1-3)[Fuc(a1-2)[Gal(a1-3)]Gal(b1-3)GlcNAc(b1-2)Man(a1-6)]Man(b1-4)GlcNAc(b1-4)GlcNAc
Procedure, shortened: as §1

[6] = biological target: Fuc(a1-2)[Gal(a1-3)]Gal(b1-3)GlcNAc(b1-2)Man(a1-3)[Fuc(a1-2)[Gal(a1-3)]Gal(b1-3)GlcNAc(b1-2)Man(a1-6)]Man(b1-4)GlcNAc(b1-4)[Fuc(a1-6)]GlcNAc
Procedure, shortened: as §1

[7] = biological target: Fuc(a1-2)[Gal(a1-3)]Gal(b1-3)GlcNAc(b1-3)GalNAc
Procedure, shortened: as §1

[8] = biological target: Fuc(a1-2)[Gal(a1-3)]Gal(b1-4)GlcNAc(b1-2)Man(a1-3)[Fuc(a1-2)[Gal(a1-3)]Gal(b1-4)GlcNAc(b1-2)Man(a1-6)]Man(b1-4)GlcNAc(b1-4)[Fuc(a1-6)]GlcNAc
Procedure, shortened: as §1

[9] = biological target: Fuc(a1-2)[GalNAc(a1-3)]Gal
Procedure, shortened: as §1

[10] = biological target: Fuc(a1-2)[GalNAc(a1-3)]Gal(b1-3)GlcNAc(b1-3)GalNAc
Procedure, shortened: as §1

[11] = biological target: Fuc(a1-2)[GalNAc(a1-4)]Gal(b1-4)GlcNAc
Procedure, shortened: as §1

[12] = biological target: Fuc(a1-3)[Gal(b1-4)]Glc6S
Procedure, shortened: as §1

Gal(a1-3)Gal(b1-4)GlcNAc = biological target: Gal(a1-3)Gal(b1-4)GlcNAc
Procedure, shortened: as §1

Gal(b1-3)GalNAc(b1-3)Gal = biological target: Gal(b1-3)GalNAc(b1-3)Gal
Procedure, shortened: as §1

[13] = biological target: Gal(b1-3)[Fuc(a1-4)]GlcNAc(b1-2)Man(a1-3)[Gal(b1-3)[Fuc(a1-4)]GlcNAc(b1-2)Man(a1-6)]Man(b1-4)GlcNAc(b1-4)[Fuc(a1-6)]GlcNAc
Procedure, shortened: as §1

[14] = biological target: Gal(b1-4)GlcNAc(b1-3)Gal(b1-4)GlcNAc(b1-3)Gal(b1-4)GlcNAc(b1-2)Man(a1-3)[Gal(b1-4)GlcNAc(b1-3)Gal(b1-4)GlcNAc(b1-3)Gal(b1-4)GlcNAc(b1-2)Man(a1-6)]Man(b1-4)GlcNAc(b1-4)GlcNAc
Procedure, shortened: as §1

[15] = biological target: Gal(b1-4)GlcNAc(b1-3)Gal(b1-4)GlcNAc(b1-3)Gal(b1-4)GlcNAc(b1-2)[Gal(b1-4)GlcNAc(b1-3)Gal(b1-4)GlcNAc(b1-3)Gal(b1-4)GlcNAc(b1-6)]Man(a1-6)[Gal(b1-4)GlcNAc(b1-3)Gal(b1-4)GlcNAc(b1-3)Gal(b1-4)GlcNAc(b1-2)Man(a1-3)]Man(b1-4)GlcNAc(b1-4)[Fuc(a1-6)]GlcNAc
Procedure, shortened: as §1

[16] = biological target: Gal(b1-4)GlcNAc(b1-3)Gal(b1-4)GlcNAc(b1-3)Gal(b1-4)GlcNAc(b1-3)Gal(b1-4)GlcNAc(b1-2)Man(a1-3)[Gal(b1-4)GlcNAc(b1-3)Gal(b1-4)GlcNAc(b1-3)Gal(b1-4)GlcNAc(b1-3)Gal(b1-4)GlcNAc(b1-2)Man(a1-6)]Man(b1-4)GlcNAc(b1-4)GlcNAc
Procedure, shortened: as §1

[17] = biological target: Gal(b1-4)GlcNAc(b1-3)Gal(b1-4)GlcNAc(b1-3)Gal(b1-4)GlcNAc(b1-3)Gal(b1-4)GlcNAc(b1-2)[Gal(b1-4)GlcNAc(b1-3)Gal(b1-4)GlcNAc(b1-3)Gal(b1-4)GlcNAc(b1-3)Gal(b1-4)GlcNAc(b1-6)]Man(a1-6)[Gal(b1-4)GlcNAc(b1-3)Gal(b1-4)GlcNAc(b1-3)Gal(b1-4)GlcNAc(b1-3)Gal(b1-4)GlcNAc(b1-2)Man(a1-3)]Man(b1-4)GlcNAc(b1-4)[Fuc(a1-6)]GlcNAc
Procedure, shortened: as §1

[18] = biological target: Gal(b1-4)GlcNAc(b1-3)Gal(b1-4)GlcNAc(b1-6)[Gal(b1-3)]GalNAc
Procedure, shortened: as §1

[19] = biological target: Gal(b1-4)GlcNAc(b1-3)Gal(b1-4)[Fuc(a1-3)]GlcNAc(b1-3)Gal(b1-4)[Fuc(a1-3)]GlcNAc
Procedure, shortened: as §1

[20] = biological target: Gal(b1-4)GlcNAc(b1-6)GalNAc
Procedure, shortened: as §1

[21] = biological target: Gal3S(b1-4)[Fuc(a1-3)]Glc6S
Procedure, shortened: as §1

Gal6S(b1-4)GlcNAc = biological target: Gal6S(b1-4)GlcNAc
Procedure, shortened: as §1

[22] = biological target: GalNAc(b1-3)Gal(a1-4)Gal(b1-4)GlcNAc(b1-3)Gal(b1-4)Glc
Procedure, shortened: as §1

[23] = biological target: GlcNAc(a1-4)Gal(b1-4)GalNAc
Procedure, shortened: as §1

[24] = biological target: GlcNAc(a1-6)Gal(b1-4)GlcNAc
Procedure, shortened: as §1

[25] = biological target: GlcNAc(b1-2)Man(a1-3)[GlcNAc(b1-2)Man(a1-6)]Man(b1-4)GlcNAc(b1-4)[Fuc(a1-6)]GlcNAc
Procedure, shortened: as §1

[26] = biological target: GlcNAc(b1-3)Gal(b1-4)GlcNAc(b1-3)Gal(b1-4)GlcNAc(b1-3)Gal(b1-4)GlcNAc(b1-3)Gal(b1-4)GlcNAc(b1-2)Man(a1-3)[GlcNAc(b1-3)Gal(b1-4)GlcNAc(b1-3)Gal(b1-4)GlcNAc(b1-3)Gal(b1-4)GlcNAc(b1-3)Gal(b1-4)GlcNAc(b1-2)Man(a1-6)]Man(b1-4)GlcNAc(b1-4)[Fuc(a1-6)]GlcNAc
Procedure, shortened: as §1

[27] = biological target: GlcNAc(b1-4)Gal(b1-4)GlcNAc
Procedure, shortened: as §1

[28] = biological target: GlcNAc(b1-4)GlcNAc(b1-4)GlcNAc(b1-4)GlcNAc(b1-4)GlcNAc
Procedure, shortened: as §1

[29] = biological target: Man(a1-2)Man(a1-6)[Man(a1-3)]Man(a1-6)[Man(a1-2)Man(a1-2)Man(a1-3)]Man
Procedure, shortened: as §1

[30] = biological target: Man(a1-3)[Man(a1-6)]Man(a1-6)[Man(a1-3)]Man
Procedure, shortened: as §1

[31] = biological target: Neu5Ac(a2-3)Gal(b1-3)GalNAc
Procedure, shortened: as §1

[32] = biological target: Neu5Ac(a2-3)Gal(b1-3)GalNAc6S
Procedure, shortened: as §1

[33] = biological target: Neu5Ac(a2-3)Gal(b1-3)GlcNAc(b1-6)GalNAc
Procedure, shortened: as §1

[34] = biological target: Neu5Ac(a2-3)Gal(b1-4)GlcNAc(b1-6)[Neu5Ac(a2-3)Gal(b1-3)]GalNAc
Procedure, shortened: as §1

[35] = biological target: Neu5Ac(a2-3)Gal6S(b1-4)[Fuc(a1-3)]GlcNAc
Procedure, shortened: as §1

[36] = biological target: Neu5Ac(a2-6)Gal(b1-4)GlcNAc(b1-2)Man(a1-6)[GlcNAc(b1-2)Man(a1-3)]Man(b1-4)GlcNAc(b1-4)GlcNAc
Procedure, shortened: as §1

[37] = biological target: Neu5Ac(a2-6)Gal(b1-4)GlcNAc(b1-6)[Gal(b1-3)]GalNAc
Procedure, shortened: as §1

[38] = biological target: Neu5Ac(a2-8)Neu5Ac(a2-3)Gal(b1-3)GalNAc(b1-4)[Neu5Ac(a2-8)Neu5Ac(a2-3)]Gal(b1-4)Glc
Procedure, shortened: as §1

[39] = biological target: Neu5Ac9Ac(a2-3)Gal(b1-3)GlcNAc
Procedure, shortened: as §1

[40] = biological target: Neu5Ac9Ac(a2-6)Gal(b1-4)GlcNAc
Procedure, shortened: as §1

[41] = biological target: Neu5Gc(a2-3)Gal(b1-3)[Fuc(a1-4)]GlcNAc
Procedure, shortened: as §1

[42] = biological target: Neu5Gc(a2-8)Neu5Gc(a2-6)Gal(b1-4)GlcNAc
Procedure, shortened: as §1

B1: EUL D1A (Oryza sativa) (protein)
chain: MFGFGHHHNQAPAAPSDPNQIFKIFCRANENYCLTVRDSAVVLAPVNPKDEHQHWFKDMRFSTKVKDGEGMPAFALVNKATGLAVKHSLGQSHPVKLVPFNPEYEDASVLWTESKDVGKGFRCIRMVNNTRLNLDAFHGDKDHGGVRDGTTVVLWEWCKGDNQSWKILPWGPEAHSSSPGAATACTIGGVPVHTVRVFSAAGEDYCLTVRNGTACLAPKNPRDDYQHWIKDMRHSNKIRDEEGYPAFALVNKVTGEAIKHSTGQGHPVKLVPYNPEYQDESVLWTESKDVGKGFRCIRMVNNIYLNFDAFHGDKDHGGIHDGTEIVLWKWCEGDNQRWKILPWILEQKLISEEDLNSAVDHHHHHH
- glycan array binding signal (z-score) (Fuc(a1-2)Gal(b1-3)GalNAc): -0.934
- glycan array binding signal (z-score) [1]: -0.444
- glycan array binding signal (z-score) [2]: 0.203
- glycan array binding signal (z-score) [3]: 2.92
- glycan array binding signal (z-score) [4]: 1.23
- glycan array binding signal (z-score) [5]: 0.066
- glycan array binding signal (z-score) [6]: -1.06
- glycan array binding signal (z-score) [7]: -0.79
- glycan array binding signal (z-score) [8]: 0.315
- glycan array binding signal (z-score) [9]: -0.299
- glycan array binding signal (z-score) [10]: 0.318
- glycan array binding signal (z-score) [11]: -0.759
- glycan array binding signal (z-score) [12]: 1.6
- glycan array binding signal (z-score) (Gal(a1-3)Gal(b1-4)GlcNAc): -0.8
- glycan array binding signal (z-score) (Gal(b1-3)GalNAc(b1-3)Gal): -0.437
- glycan array binding signal (z-score) [13]: 0.658
- glycan array binding signal (z-score) [14]: 2.18
- glycan array binding signal (z-score) [15]: 2.54
- glycan array binding signal (z-score) [16]: 2.32
- glycan array binding signal (z-score) [17]: 2.71
- glycan array binding signal (z-score) [18]: 2.71
- glycan array binding signal (z-score) [19]: -0.649
- glycan array binding signal (z-score) [20]: 0.031
- glycan array binding signal (z-score) [21]: 2.51
- glycan array binding signal (z-score) (Gal6S(b1-4)GlcNAc): -0.407
- glycan array binding signal (z-score) [22]: -0.333
- glycan array binding signal (z-score) [23]: -0.573
- glycan array binding signal (z-score) [24]: 2.67
- glycan array binding signal (z-score) [25]: 2.33
- glycan array binding signal (z-score) [26]: 1.58
- glycan array binding signal (z-score) [27]: -1.13
- glycan array binding signal (z-score) [28]: 0.586
- glycan array binding signal (z-score) [29]: 2.83
- glycan array binding signal (z-score) [30]: -0.067
- glycan array binding signal (z-score) [31]: -0.87
- glycan array binding signal (z-score) [32]: 2.32
- glycan array binding signal (z-score) [33]: -1.15
- glycan array binding signal (z-score) [34]: 2.69
- glycan array binding signal (z-score) [35]: -0.714
- glycan array binding signal (z-score) [36]: 1.83
- glycan array binding signal (z-score) [37]: -0.319
- glycan array binding signal (z-score) [38]: 0.293
- glycan array binding signal (z-score) [39]: -0.59
- glycan array binding signal (z-score) [40]: -0.088
- glycan array binding signal (z-score) [41]: 0.008
- glycan array binding signal (z-score) [42]: -0.137
